Holding throughout (assay): log2 fold change, soluble protein after heating vs DMSO (PISA); higher = thermal stabilisation; K562 cells, 10 uM, 30 min; active = over 0.2 and 3.5 SD of the protein, either way, in both replicates (recomputed)
Compound in assay [1]: NC(=O)Nc1cc(-c2cccc(F)c2)sc1C(=O)N[C@H]1CCCNC1
The procedure, abridged:
(§1)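 K562 cells at 2×10^6 cells/mL were treated for 30 min with 10 μM compound, and aliquots were heated for 3 min over 48°C-58°C before pooling. Extraction used PBS with 0.5% NP-40 at 4°C, and soluble protein was the supernatant after 21,000xg for 90 min, measured by TMTpro 16plex LC-MS/MS with channel sums equalised. Thermal stability values, relative to control samples and from duplicates, are log2 fold changes.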

Compound in assay [2]: NC(=O)c1cnc(N[C@@H]2CCCC[C@@H]2N)nc1Nc1cccc(-n2nccn2)c1
In outline:
as §1

Compound in assay [3]: NC1(c2ccc(-c3nc4ccn5c(=O)[nH]nc5c4cc3-c3ccccc3)cc2)CCC1
In outline: as §1

Compound in assay [4]: NCC(=O)Nc1ccc(-n2nc(C(F)(F)F)cc2-c2ccc3c(ccc4ccccc43)c2)cc1
In outline: as §1

Compound in the next assay: Nc1ccccc1NC(=O)c1ccc(CNC(=O)OCc2cccnc2)cc1 [entinostat]
In outline: as §1

Compound in the next assay: O=C(CCCCCCC(=O)Nc1ccccc1)NO [vorinostat]
In outline: as §1

Compound in another assay: O=C(CCCCCCNC(=O)c1cnc(N(c2ccccc2)c2ccccc2Cl)nc1)NO [citarinostat]
The procedure, abridged: as §1

Compound in another assay: O=C(O)c1ccc2c(c1)nc(Nc1cccc(Cl)c1)c1ccncc12 [silmitasertib]
The procedure, abridged:
as §1

Compound in assay [5]: O=C1NC(=O)C(c2cnc3ccccn23)=C1c1cn2c3c(cc(F)cc13)CN(C(=O)N1CCCCC1)CC2
The procedure, abridged:
as §1

Compound in assay [6]: c1cc(OCCN2CCCCC2)cc(-c2n[nH]c3ccc(-c4nnc[nH]4)cc23)c1
In outline:
as §1

Compound in another assay: c1cn2cc(-c3ccc4cn[nH]c4c3)nc(Nc3ccc(N4CCOCC4)cc3)c2n1 [entospletinib]
In outline: as §1

The full data set covers some 7,900 targets. This sample favours those with a hit. About 0.6% of all pairs of compound and target were hits. A number with no mark means an inactive call.

Consider 13 targets from the supplement of paper PMC10849652.

UniProt P46087, sequence (P46087 whole entry, looked up): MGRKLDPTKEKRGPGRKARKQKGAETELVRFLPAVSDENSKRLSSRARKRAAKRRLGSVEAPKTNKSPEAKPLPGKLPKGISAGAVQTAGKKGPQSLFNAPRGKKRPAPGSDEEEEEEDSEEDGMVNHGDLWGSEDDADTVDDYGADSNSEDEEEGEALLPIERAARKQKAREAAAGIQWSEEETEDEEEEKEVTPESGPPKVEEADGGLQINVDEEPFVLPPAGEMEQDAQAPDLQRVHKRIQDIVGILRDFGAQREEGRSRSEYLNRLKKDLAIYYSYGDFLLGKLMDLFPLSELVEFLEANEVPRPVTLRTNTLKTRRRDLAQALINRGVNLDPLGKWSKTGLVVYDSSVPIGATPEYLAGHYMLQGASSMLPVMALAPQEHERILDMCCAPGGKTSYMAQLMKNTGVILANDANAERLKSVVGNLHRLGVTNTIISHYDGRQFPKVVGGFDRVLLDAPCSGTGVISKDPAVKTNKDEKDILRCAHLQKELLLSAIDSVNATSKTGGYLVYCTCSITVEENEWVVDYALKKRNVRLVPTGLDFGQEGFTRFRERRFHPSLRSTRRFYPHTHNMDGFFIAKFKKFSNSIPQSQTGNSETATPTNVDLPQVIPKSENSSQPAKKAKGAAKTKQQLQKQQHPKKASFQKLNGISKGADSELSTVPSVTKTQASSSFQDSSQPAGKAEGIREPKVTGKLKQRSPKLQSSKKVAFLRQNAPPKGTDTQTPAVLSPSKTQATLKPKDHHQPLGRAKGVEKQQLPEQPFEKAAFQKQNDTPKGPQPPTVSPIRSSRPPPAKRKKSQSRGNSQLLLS
UniProt P68402, sequence (P68402 whole entry, looked up): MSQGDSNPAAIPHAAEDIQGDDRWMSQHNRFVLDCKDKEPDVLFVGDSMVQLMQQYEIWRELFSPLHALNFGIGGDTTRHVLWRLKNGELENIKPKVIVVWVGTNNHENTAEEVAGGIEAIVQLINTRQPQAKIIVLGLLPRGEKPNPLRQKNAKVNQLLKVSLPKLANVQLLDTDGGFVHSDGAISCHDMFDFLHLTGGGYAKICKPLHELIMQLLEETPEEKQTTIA
UniProt Q9BRA0, sequence (Q9BRA0 whole entry, looked up): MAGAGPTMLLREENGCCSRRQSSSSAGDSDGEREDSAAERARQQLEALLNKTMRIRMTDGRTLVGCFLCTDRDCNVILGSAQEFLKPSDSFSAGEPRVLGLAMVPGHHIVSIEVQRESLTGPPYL
UniProt Q92692, sequence (Q92692 whole entry, looked up): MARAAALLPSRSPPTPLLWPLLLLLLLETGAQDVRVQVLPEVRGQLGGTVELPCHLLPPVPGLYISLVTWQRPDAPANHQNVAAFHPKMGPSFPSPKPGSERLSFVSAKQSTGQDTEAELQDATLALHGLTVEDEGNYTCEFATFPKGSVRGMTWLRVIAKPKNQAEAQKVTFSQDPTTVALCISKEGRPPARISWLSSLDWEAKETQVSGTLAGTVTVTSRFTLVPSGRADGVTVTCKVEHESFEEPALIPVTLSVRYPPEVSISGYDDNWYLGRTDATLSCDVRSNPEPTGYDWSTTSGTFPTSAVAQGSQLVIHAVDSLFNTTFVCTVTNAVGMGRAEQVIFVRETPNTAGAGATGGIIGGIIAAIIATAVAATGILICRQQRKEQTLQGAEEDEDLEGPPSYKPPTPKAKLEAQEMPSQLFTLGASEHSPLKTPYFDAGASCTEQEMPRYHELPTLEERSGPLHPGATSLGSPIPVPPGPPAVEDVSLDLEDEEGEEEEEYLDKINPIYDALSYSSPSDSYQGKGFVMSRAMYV
UniProt P30419, sequence (P30419 whole entry, looked up): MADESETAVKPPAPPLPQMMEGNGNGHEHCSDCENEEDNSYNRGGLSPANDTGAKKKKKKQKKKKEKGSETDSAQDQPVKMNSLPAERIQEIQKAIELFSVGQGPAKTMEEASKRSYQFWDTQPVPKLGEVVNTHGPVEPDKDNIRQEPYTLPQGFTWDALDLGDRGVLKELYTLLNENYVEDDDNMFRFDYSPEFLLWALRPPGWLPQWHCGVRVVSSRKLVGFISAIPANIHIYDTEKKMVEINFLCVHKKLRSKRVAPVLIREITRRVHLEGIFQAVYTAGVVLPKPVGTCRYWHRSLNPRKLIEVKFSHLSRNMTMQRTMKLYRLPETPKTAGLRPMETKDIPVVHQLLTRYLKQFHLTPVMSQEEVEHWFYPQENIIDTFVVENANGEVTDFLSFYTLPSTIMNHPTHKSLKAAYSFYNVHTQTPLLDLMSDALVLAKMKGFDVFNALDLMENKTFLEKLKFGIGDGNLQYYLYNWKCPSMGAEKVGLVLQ
UniProt Q96D46, sequence (Q96D46 whole entry, looked up): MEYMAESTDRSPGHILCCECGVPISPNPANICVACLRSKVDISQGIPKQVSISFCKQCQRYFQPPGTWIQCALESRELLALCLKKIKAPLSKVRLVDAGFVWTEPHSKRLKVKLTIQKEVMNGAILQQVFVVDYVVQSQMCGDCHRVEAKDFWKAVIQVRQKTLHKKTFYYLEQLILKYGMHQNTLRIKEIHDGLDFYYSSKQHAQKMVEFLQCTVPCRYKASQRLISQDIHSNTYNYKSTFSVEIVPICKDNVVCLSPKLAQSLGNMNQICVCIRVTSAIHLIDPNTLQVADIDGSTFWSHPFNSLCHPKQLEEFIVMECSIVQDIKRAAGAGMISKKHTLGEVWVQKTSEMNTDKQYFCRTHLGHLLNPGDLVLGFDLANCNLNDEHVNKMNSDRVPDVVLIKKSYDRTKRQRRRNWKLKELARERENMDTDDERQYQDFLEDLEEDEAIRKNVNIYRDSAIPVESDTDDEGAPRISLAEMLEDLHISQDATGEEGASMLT
UniProt Q15003, sequence (Q15003 whole entry, looked up): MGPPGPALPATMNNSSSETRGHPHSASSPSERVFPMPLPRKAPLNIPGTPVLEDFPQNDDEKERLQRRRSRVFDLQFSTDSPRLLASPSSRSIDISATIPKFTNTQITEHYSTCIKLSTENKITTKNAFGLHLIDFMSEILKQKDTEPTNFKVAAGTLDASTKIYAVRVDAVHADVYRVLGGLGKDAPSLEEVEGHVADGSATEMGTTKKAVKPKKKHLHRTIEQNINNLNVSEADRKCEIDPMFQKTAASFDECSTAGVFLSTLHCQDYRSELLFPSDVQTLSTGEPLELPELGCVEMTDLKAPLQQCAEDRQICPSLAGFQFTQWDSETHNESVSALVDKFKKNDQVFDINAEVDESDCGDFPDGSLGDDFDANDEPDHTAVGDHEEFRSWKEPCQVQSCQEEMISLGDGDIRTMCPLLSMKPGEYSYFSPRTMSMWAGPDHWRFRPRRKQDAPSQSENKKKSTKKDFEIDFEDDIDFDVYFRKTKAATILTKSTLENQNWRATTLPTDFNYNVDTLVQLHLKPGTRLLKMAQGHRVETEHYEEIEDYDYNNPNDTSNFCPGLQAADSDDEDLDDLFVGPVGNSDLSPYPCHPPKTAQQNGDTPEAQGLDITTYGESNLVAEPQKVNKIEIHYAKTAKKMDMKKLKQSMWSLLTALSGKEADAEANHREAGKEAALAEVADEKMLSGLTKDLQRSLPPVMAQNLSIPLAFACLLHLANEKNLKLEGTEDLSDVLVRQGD
MTHFD1, A0A384N5Y3, sequence (A0A384N5Y3 whole entry, looked up): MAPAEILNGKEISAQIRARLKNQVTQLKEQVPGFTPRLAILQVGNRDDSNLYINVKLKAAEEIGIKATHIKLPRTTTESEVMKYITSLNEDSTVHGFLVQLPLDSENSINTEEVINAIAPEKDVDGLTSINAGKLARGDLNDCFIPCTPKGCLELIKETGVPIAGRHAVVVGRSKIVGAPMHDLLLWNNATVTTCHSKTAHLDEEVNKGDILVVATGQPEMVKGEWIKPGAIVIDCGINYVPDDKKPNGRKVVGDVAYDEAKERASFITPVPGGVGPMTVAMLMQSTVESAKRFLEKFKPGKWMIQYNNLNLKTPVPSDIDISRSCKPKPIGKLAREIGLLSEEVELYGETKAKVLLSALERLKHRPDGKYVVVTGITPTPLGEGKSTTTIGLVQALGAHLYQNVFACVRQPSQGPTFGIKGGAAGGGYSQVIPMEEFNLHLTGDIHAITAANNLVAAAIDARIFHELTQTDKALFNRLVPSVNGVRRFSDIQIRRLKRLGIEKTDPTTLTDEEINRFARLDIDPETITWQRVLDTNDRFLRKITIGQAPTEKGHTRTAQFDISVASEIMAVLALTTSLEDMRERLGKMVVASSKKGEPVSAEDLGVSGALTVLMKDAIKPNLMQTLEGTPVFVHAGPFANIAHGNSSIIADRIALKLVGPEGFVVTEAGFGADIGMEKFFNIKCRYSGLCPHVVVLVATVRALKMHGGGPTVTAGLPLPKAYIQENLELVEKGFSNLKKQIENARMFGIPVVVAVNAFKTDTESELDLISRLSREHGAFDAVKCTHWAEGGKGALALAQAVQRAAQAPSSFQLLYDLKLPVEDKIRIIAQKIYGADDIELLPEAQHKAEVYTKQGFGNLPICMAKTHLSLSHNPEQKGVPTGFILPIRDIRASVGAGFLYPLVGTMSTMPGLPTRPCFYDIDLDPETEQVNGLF
UniProt Q99747, sequence (Q99747 whole entry, looked up): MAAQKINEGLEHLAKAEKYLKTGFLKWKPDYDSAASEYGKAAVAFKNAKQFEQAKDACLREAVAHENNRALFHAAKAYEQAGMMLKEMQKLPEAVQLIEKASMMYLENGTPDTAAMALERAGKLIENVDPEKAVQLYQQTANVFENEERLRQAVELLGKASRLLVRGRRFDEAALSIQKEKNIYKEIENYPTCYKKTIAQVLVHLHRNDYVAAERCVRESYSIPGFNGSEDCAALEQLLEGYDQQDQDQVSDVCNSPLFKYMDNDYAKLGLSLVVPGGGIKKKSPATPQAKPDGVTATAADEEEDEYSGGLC

As to NECTIN2 isoform 2 (UniProt Q92692), the log2 fold change was 0.072 in assay [1]; 0.171 in [2]; -0.194 in [3]; 0.031 in [4]; -0.032 in the assay with entinostat; 0.087 in the assay with vorinostat. For the same target, the log2 fold change with citarinostat was 0.108; with silmitasertib, -0.039; in assay [5], -0.495; in assay [6] it was 0.09; with entospletinib, -0.003.
With NAA38 isoform 2 (UniProt Q9BRA0), the log2 fold change was -0.064 in assay [1]; -0.029 in [2]; -0.105 in assay [3]; 0.026 in assay [4]; -0.009 with entinostat; -0.041 in the assay with vorinostat. Moreover, the log2 fold change in the assay with citarinostat is -0.152; with silmitasertib, 0.017; in assay [5], 0.038; in [6], -0.264; with entospletinib it was 0.13.
Regarding NCOA7 (UniProt Q8NI08), the log2 fold change is -0.061 in assay [1]; -0.036 in assay [2]; -0.068 in assay [3]; -0.033 in assay [4]; -0.067 with entinostat; 0.026 with vorinostat. For the same target, the log2 fold change in the assay with citarinostat was -0.001; with silmitasertib, 0.022; in [5], -0.093; in assay [6], -0.005; with entospletinib it was 0.003.
Consider MTHFD1, A0A384N5Y3, for which the log2 fold change in [1] is -0.048; in assay [2], -0.033; in assay [3] it was 0.17; in assay [4] it was -0.077; in the assay with entinostat, -0.059; with vorinostat it was 0.013. In addition, the log2 fold change with citarinostat is 0.024; in the assay with silmitasertib, -0.091; in assay [5], -0.056; in assay [6], 0.041; in the assay with entospletinib it was 0.051.
As for PAFAH1B2 (UniProt P68402), the log2 fold change in [1] was 0.015; in assay [2], 0.049; in assay [3], -0.037; in assay [4], -0.025; in the assay with entinostat, 0.045; in the assay with vorinostat, -0.088. In addition, the log2 fold change was 0.021 with citarinostat; 0.106 with silmitasertib; -0.048 in assay [5]; -0.097 in assay [6]; 0.022 in the assay with entospletinib.
Regarding NCAPH (UniProt Q15003), the log2 fold change is -0.086 in [1]; -0.036 in [2]; -0.092 in assay [3]; -0.043 in assay [4]; 0.038 in the assay with entinostat; 0.029 in the assay with vorinostat. Besides, the log2 fold change in the assay with citarinostat is 0.029; in the assay with silmitasertib, 0.098; in [5], 0; in assay [6] it was -0.009; with entospletinib, 0.012.
Take MRPS22 (UniProt P82650): the log2 fold change in assay [1] was -0.008; in assay [2], 0.031; in assay [3], -0.098; in assay [4] it was 0.006; with entinostat it was 0.027; with vorinostat it was 0.131. Moreover, the log2 fold change in the assay with citarinostat was 0.035; with silmitasertib it was -0.071; in assay [5] it was -0.069; in [6], -0.006; in the assay with entospletinib, 0.057.
For the target NMT1 (UniProt P30419), the log2 fold change is -0.006 in [1]; -0.043 in assay [2]; -0.052 in assay [3]; -0.129 in [4]; 0.008 with entinostat; 0.031 with vorinostat. The log2 fold change is -0.012 with citarinostat; -0.015 in the assay with silmitasertib; 0.022 in assay [5]; -0.52 (active) in assay [6]; 0.04 in the assay with entospletinib.
NOP2 isoform 4 (UniProt P46087): the log2 fold change was 0.205 in assay [1]; 0.241 in assay [2]; 0.408 in [3]; 0.3 in assay [4]; -0.163 with entinostat; 0.014 in the assay with vorinostat. Besides, the log2 fold change with citarinostat is -0.04; in the assay with silmitasertib, 0.288; in [5], 0.344; in assay [6], -0.095; with entospletinib, 0.147.
Consider NMD3 (UniProt Q96D46), for which the log2 fold change is -0.159 in [1]; -0.034 in [2]; -0.098 in assay [3]; -0.037 in assay [4]; -0.001 with entinostat; 0 in the assay with vorinostat. For the same target, the log2 fold change with citarinostat was 0.085; with silmitasertib, -0.048; in assay [5], -0.071; in assay [6] it was -0.047; with entospletinib, -0.001.
Regarding NCAPD2 (UniProt Q15021), the log2 fold change in [1] was -0.109; in assay [2], -0.075; in assay [3] it was -0.149; in [4] it was -0.045; with entinostat, 0.084; in the assay with vorinostat, 0.058. Also, the log2 fold change is 0.078 in the assay with citarinostat; 0.135 with silmitasertib; 0.014 in assay [5]; -0.002 in assay [6]; 0.031 in the assay with entospletinib.
With MRPS16 (UniProt Q9Y3D3), the log2 fold change in assay [1] was 0.026; in assay [2], -0.04; in assay [3], -0.079; in assay [4], -0.05; with entinostat it was 0.075; with vorinostat, 0.133. Moreover, the log2 fold change with citarinostat was 0.057; with silmitasertib it was -0.063; in assay [5], -0.016; in assay [6], -0.036; in the assay with entospletinib, 0.051.
In the case of NAPG (UniProt Q99747), the log2 fold change is -0.027 in assay [1]; -0.087 in assay [2]; -0.085 in assay [3]; -0.094 in assay [4]; 0.102 with entinostat; 0.117 in the assay with vorinostat. In addition, the log2 fold change with citarinostat is 0.075; with silmitasertib it was 0.032; in [5], -0.029; in [6], -0.017; with entospletinib, 0.037.
